# Reference: ChEMBL document CHEMBL1961873, “Compounds: GSK PKIS; Assays: Nanosyn kinase panel” (2012)
# Tests used:
# [1] = molecular target: T1, Inhibitor of nuclear factor kappa-B kinase subunit epsilon (Homo sapiens) (UniProt Q14164); settings: at 1 µM;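 further: reported values are averaged percent inhibition figures against human IKKε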
# T1 sequence (whole entry): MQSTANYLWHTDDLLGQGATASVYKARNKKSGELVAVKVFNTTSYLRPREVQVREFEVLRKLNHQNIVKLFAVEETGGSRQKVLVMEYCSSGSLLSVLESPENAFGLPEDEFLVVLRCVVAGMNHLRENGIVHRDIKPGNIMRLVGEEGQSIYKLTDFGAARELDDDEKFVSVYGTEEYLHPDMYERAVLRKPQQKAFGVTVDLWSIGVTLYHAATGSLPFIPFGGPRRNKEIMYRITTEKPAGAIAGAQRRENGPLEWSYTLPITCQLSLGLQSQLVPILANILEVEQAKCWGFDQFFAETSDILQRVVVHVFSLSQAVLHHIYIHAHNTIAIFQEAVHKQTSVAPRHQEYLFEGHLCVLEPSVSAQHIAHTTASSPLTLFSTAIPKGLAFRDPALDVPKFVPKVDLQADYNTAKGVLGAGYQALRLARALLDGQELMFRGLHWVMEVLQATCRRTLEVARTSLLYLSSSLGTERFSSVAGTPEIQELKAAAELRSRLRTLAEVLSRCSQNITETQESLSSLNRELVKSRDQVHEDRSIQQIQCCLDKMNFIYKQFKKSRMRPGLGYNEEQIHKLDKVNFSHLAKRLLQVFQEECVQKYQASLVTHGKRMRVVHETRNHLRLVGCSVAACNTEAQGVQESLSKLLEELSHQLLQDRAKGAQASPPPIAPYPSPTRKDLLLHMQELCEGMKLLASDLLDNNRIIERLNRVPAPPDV
# [2] = molecular target: T2, Serine/threonine-protein kinase Nek1 (Homo sapiens) (UniProt Q96PY6); settings: at 0.1 µM
# T2 sequence (whole entry): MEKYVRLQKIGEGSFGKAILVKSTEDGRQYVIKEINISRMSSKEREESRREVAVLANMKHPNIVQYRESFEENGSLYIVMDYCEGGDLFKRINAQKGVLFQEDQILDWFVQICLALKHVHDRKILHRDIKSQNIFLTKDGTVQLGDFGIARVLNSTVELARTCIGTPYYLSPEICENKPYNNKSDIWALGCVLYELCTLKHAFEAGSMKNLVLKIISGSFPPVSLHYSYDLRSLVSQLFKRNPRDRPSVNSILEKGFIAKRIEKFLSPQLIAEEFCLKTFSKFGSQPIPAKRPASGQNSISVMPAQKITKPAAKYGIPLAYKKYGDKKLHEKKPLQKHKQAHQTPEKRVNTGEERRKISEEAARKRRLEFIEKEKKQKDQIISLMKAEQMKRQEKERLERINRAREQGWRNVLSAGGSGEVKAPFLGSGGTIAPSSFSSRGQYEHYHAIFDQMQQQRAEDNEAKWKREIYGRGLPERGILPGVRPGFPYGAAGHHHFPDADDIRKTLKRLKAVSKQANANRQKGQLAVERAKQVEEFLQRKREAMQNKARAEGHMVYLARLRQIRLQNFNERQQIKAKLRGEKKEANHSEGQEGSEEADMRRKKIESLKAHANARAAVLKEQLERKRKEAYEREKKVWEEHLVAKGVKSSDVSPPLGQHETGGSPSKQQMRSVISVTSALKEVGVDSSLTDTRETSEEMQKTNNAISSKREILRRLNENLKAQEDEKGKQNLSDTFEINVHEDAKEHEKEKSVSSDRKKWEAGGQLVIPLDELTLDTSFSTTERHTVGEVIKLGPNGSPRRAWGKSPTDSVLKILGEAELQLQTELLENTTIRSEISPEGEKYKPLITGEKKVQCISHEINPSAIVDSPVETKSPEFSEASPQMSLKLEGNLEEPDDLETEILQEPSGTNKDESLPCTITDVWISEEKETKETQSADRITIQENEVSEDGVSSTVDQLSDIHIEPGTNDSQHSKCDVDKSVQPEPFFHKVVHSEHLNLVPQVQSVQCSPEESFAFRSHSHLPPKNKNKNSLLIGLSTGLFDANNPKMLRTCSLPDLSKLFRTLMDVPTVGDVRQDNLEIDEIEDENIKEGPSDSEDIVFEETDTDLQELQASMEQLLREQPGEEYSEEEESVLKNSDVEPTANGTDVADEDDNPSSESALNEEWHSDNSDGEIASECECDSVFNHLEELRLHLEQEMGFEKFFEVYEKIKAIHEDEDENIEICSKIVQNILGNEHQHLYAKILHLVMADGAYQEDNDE
# [3] = molecular target: T2, Serine/threonine-protein kinase Nek1 (Homo sapiens); settings: at 1 µM
# [4] = molecular target: T3, Serine/threonine-protein kinase Nek2 (Homo sapiens) (UniProt P51955); settings: at 0.1 µM
# T3 sequence (whole entry): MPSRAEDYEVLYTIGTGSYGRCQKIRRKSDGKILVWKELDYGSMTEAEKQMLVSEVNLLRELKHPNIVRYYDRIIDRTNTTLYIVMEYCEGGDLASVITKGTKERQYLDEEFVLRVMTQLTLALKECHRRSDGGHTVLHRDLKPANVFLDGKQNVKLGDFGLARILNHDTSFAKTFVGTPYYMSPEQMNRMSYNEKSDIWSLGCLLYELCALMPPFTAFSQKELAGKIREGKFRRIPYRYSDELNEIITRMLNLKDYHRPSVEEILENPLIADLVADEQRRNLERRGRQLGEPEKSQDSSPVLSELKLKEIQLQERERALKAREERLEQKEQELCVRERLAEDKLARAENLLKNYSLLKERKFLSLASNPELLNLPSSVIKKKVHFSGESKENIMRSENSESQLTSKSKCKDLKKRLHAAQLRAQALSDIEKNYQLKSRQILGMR
# [5] = molecular target: T3, Serine/threonine-protein kinase Nek2 (Homo sapiens); settings: at 1 µM
# [6] = molecular target: Serine/threonine-protein kinase Nek6 (Homo sapiens) (UniProt Q9HC98); settings: at 0.1 µM
# Sequence of Serine/threonine-protein kinase Nek6 (Homo sapiens) (Q9HC98 whole entry): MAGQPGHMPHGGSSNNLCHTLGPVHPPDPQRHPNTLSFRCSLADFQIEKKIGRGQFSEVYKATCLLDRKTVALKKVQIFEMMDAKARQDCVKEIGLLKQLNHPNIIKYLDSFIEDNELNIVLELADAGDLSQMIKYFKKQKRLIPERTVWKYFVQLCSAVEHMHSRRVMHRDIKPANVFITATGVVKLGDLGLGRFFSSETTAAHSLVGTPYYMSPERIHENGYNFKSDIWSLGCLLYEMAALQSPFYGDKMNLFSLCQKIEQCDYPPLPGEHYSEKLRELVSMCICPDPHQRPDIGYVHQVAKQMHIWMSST
# [7] = molecular target: Serine/threonine-protein kinase Nek6 (Homo sapiens) (UniProt Q9HC98); settings: at 1 µM
# [8] = molecular target: Serine/threonine-protein kinase Nek7 (Homo sapiens) (UniProt Q8TDX7); settings: at 0.1 µM
# Sequence of Serine/threonine-protein kinase Nek7 (Homo sapiens) (Q8TDX7 whole entry, looked up): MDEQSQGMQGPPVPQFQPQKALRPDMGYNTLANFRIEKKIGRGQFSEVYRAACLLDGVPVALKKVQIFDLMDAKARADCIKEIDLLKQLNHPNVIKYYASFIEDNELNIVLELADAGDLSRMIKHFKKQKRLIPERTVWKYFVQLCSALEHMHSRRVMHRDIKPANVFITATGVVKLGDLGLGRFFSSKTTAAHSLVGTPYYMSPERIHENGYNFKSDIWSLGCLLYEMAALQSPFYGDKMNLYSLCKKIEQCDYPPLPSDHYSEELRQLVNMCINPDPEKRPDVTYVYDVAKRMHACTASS
# [9] = molecular target: Serine/threonine-protein kinase Nek7 (Homo sapiens) (UniProt Q8TDX7); settings: at 1 µM
# [10] = molecular target: T4, Serine/threonine-protein kinase Nek9 (Homo sapiens) (UniProt Q8TD19); settings: at 0.1 µM;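 further: reported value is the mean percent inhibition of NEK9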
# T4 sequence (whole entry): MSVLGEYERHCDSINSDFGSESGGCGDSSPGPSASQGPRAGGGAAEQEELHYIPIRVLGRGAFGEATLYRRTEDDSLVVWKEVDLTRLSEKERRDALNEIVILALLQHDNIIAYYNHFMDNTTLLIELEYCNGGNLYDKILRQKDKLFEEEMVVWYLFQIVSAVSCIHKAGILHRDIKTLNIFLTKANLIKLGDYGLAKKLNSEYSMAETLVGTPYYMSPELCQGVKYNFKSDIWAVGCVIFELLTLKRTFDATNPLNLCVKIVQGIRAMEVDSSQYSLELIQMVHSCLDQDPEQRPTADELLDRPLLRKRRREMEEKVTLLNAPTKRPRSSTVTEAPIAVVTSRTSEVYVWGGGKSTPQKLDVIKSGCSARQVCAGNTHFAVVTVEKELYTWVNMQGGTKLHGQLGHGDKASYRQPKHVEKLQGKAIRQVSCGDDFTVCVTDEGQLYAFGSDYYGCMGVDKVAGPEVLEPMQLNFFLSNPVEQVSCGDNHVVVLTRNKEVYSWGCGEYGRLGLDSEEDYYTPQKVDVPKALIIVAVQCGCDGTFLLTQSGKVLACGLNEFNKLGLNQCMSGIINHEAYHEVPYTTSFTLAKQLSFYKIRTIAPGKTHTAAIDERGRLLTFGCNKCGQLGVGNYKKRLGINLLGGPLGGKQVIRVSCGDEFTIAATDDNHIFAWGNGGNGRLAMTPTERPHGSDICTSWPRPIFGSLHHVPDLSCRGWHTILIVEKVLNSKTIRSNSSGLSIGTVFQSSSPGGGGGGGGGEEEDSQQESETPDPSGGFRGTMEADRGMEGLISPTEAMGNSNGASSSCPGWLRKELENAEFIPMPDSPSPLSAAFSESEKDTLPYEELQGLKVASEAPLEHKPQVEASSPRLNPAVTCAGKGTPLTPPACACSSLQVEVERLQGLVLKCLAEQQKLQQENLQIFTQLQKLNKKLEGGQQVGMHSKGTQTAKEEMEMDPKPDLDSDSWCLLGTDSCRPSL
structure (smiles),measurement,setting,value
CCn1c(-c2nonc2N)nc2c(C#CC(C)(C)O)nc(OCCNC)cc21,inhibition,[1],46.6%
same,inhibition,[2],1.96%
same,inhibition,[3],2.74%
same,inhibition,[4],5.33%
same,inhibition,[5],2.6%
same,inhibition,[6],2.62%
same,inhibition,[7],1.71%
same,inhibition,[8],4.06%
same,inhibition,[9],9.15%
same,inhibition,[10],7.21%
